In article PMC5540273 (PLoS ONE, 2017):

How the values were obtained:
AAK1 = conditions: concentration: 1 μM, replicates: in singlicate; n = 1
ABL1-nonphosphorylated = conditions: concentration: 1 μM, replicates: in singlicate; n = 1
ABL1-phosphorylated = conditions: concentration: 1 μM, replicates: in singlicate; n = 1
ABL2 = conditions: concentration: 1 μM, replicates: in singlicate; n = 1
ACVR1B = conditions: concentration: 1 μM, replicates: in singlicate; n = 1
ACVR1 = conditions: concentration: 1 μM, replicates: in singlicate; n = 1
ACVR2A = conditions: concentration: 1 μM, replicates: in singlicate; n = 1
ACVR2B = conditions: concentration: 1 μM, replicates: in singlicate; n = 1
ACVRL1 = conditions: concentration: 1 μM, replicates: in singlicate; n = 1
ADCK3 = tested on: T1, ADCK3; conditions: concentration: 1 μM, replicates: in singlicate; n = 1
T1 construct: gene CABC1

ADCK4 = conditions: concentration: 1 μM, replicates: in singlicate; n = 1
AKT1 = conditions: concentration: 1 μM, replicates: in singlicate; n = 1
AKT2 = conditions: concentration: 1 μM, replicates: in singlicate; n = 1
AKT3 = conditions: concentration: 1 μM, replicates: in singlicate; n = 1
ALK = conditions: concentration: 1 μM, replicates: in singlicate; n = 1
YSK4 = tested on: T2, YSK4
T2 construct: gene MAP3K19

p38-alpha = tested on: T3, p38-alpha
T3 construct: gene MAPK14

p38-beta = tested on: T4, p38-beta
T4 construct: gene MAPK11
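For %Inh in this document: KINOMEscan kinase panel screen.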
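For Kd in this document: kd values determined as follow-up on hits from a single-replicate KINOMEscan panel screen.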

COc1ccc(Nc2nccc(-c3ccc(NC(=O)c4cc5cc(F)ccc5[nH]4)cc3)n2)cc1 [GSK1229496]
%Inh (AAK1): 65%
%Inh (ABL1-nonphosphorylated): 0%
%Inh (ABL1-phosphorylated): 0%
%Inh (ABL2): 0%
%Inh (ACVR1B): 23%
%Inh (ACVR1): 0%
%Inh (ACVR2A): 0%
%Inh (ACVR2B): 0%
%Inh (ACVRL1): 0%
%Inh (ADCK3): 5%
%Inh (ADCK4): 29%
%Inh (AKT1): 0%
%Inh (AKT2): 0%
%Inh (AKT3): 0%
%Inh (ALK): 17%

O=C(Nc1n[nH]c2nc(-c3cccs3)c(Br)cc12)C1CC1 [SB-735297]
Kd (YSK4): 200 nM
%Inh (AAK1): 10%
%Inh (ABL1-nonphosphorylated): 52%
%Inh (ABL1-phosphorylated): 30%
%Inh (ABL2): 0%
%Inh (ACVR1B): 0%
%Inh (ACVR1): 27%
%Inh (ACVR2A): 0%
%Inh (ACVR2B): 0%
%Inh (ACVRL1): 0%
%Inh (ADCK3): 0%
%Inh (ADCK4): 0%
%Inh (AKT1): 0%
%Inh (AKT2): 0%
%Inh (AKT3): 0%
%Inh (ALK): 0%

COc1cccc(C2=C(Nc3cc(Cl)c(O)c(Cl)c3)C(=O)NC2=O)c1 [SB-390767]
%Inh (AAK1): 0%
%Inh (ABL1-nonphosphorylated): 0%
%Inh (ABL1-phosphorylated): 4%
%Inh (ABL2): 19%
%Inh (ACVR1B): 0%
%Inh (ACVR1): 20%
%Inh (ACVR2A): 0%
%Inh (ACVR2B): 2%
%Inh (ACVRL1): 19%
%Inh (ADCK3): 1%
%Inh (ADCK4): 0%
%Inh (AKT1): 0%
%Inh (AKT2): 0%
%Inh (AKT3): 0%
%Inh (ALK): 29%

COc1cccc(NC(=O)Nc2ccc(C)c(-c3ccc(C(=O)Nc4ccncc4)cc3)c2)c1 [GSK1398474]
%Inh (AAK1): 0%
%Inh (ABL1-nonphosphorylated): 4%
%Inh (ABL1-phosphorylated): 0%
%Inh (ABL2): 21%
%Inh (ACVR1B): 0%
%Inh (ACVR1): 0%
%Inh (ACVR2A): 0%
%Inh (ACVR2B): 12%
%Inh (ACVRL1): 0%
%Inh (ADCK3): 30%
%Inh (ADCK4): 12%
%Inh (AKT1): 0%
%Inh (AKT2): 16%
%Inh (AKT3): 0%
%Inh (ALK): 23%

Nc1nccc(-c2c(-c3ccc(F)cc3)ncn2C2CCN(Cc3ccccc3)CC2)n1 [SB-219980]
Kd (p38-alpha): 46 nM
%Inh (AAK1): 0%
%Inh (ABL1-nonphosphorylated): 0%
%Inh (ABL1-phosphorylated): 0%
%Inh (ABL2): 0%
%Inh (ACVR1B): 0%
%Inh (ACVR1): 7%
%Inh (ACVR2A): 0%
%Inh (ACVR2B): 0%
%Inh (ACVRL1): 9%
%Inh (ADCK3): 0%
%Inh (ADCK4): 55%
%Inh (AKT1): 15%
%Inh (AKT2): 0%
%Inh (AKT3): 0%
%Inh (ALK): 16%

Cc1ccc(NC(=O)Nc2ccc(Cl)c(C(F)(F)F)c2)cc1-c1ccc(C(=O)Nc2ccncc2)cc1 [GSK1398470]
Kd (p38-alpha): 310 nM
Kd (p38-beta): 90 nM
%Inh (AAK1): 3%
%Inh (ABL1-nonphosphorylated): 1%
%Inh (ABL1-phosphorylated): 0%
%Inh (ABL2): 34%
%Inh (ACVR1B): 5%
%Inh (ACVR1): 1%
%Inh (ACVR2A): 0%
%Inh (ACVR2B): 0%
%Inh (ACVRL1): 0%
%Inh (ADCK3): 14%
%Inh (ADCK4): 2%
%Inh (AKT1): 0%
%Inh (AKT2): 16%
%Inh (AKT3): 0%
%Inh (ALK): 0%

COc1ccc(CSc2nnc(-c3ccc4ncsc4c3)o2)cc1C(F)(F)F
%Inh (AAK1): 9%
%Inh (ABL1-nonphosphorylated): 13%
%Inh (ABL1-phosphorylated): 8%
%Inh (ABL2): 2%
%Inh (ACVR1B): 9%
%Inh (ACVR1): 0%
%Inh (ACVR2A): 0%
%Inh (ACVR2B): 0%
%Inh (ACVRL1): 2%
%Inh (ADCK3): 0%
%Inh (ADCK4): 0%
%Inh (AKT1): 8%
%Inh (AKT2): 4%
%Inh (AKT3): 0%
%Inh (ALK): 0%

Fc1ccc(-c2nc3n(c2-c2ccncc2)CCS3)cc1 [GI98581]
Kd (p38-alpha): 130 nM
%Inh (AAK1): 1%
%Inh (ABL1-nonphosphorylated): 0%
%Inh (ABL1-phosphorylated): 0%
%Inh (ABL2): 9%
%Inh (ACVR1B): 15%
%Inh (ACVR1): 0%
%Inh (ACVR2A): 0%
%Inh (ACVR2B): 20%
%Inh (ACVRL1): 0%
%Inh (ADCK3): 13%
%Inh (ADCK4): 23%
%Inh (AKT1): 0%
%Inh (AKT2): 13%
%Inh (AKT3): 9%
%Inh (ALK): 28%

Cn1cncc1-c1cc2c(Nc3ccc(OCc4ccccc4)cc3)ncnc2cn1 [GW281179]
%Inh (AAK1): 20%
%Inh (ABL1-nonphosphorylated): 0%
%Inh (ABL1-phosphorylated): 0%
%Inh (ABL2): 12%
%Inh (ACVR1B): 0%
%Inh (ACVR1): 5%
%Inh (ACVR2A): 0%
%Inh (ACVR2B): 18%
%Inh (ACVRL1): 0%
%Inh (ADCK3): 7%
%Inh (ADCK4): 24%
%Inh (AKT1): 0%
%Inh (AKT2): 5%
%Inh (AKT3): 0%
%Inh (ALK): 23%
